Inconclusive results are not listed. The source made the active and inactive calls. Unless noted, calls follow the shape of the dose curve; as a rule, active = well fitted curve in the direction sought with a large enough effect; inconclusive = small, poorly fitted or top-dose-only effect, or another doubt; inactive = no such curve, though single readings can be large; an effect the other way counts as inactive or inconclusive. Where a SMILES comes first, the peptide text is derived from it. [ ]: non-standard residue; d: D form. The star is where a group is joined. Dolaproine = CO[C@@H]([C@@H]1CCCN1)[C@@H](C)C(=O)O; Dil = CC[C@H](C)[C@H](NC)[C@@H](CC(=O)O)OC; Doe = c1ccc(C[C@H](N*)c2nccs2)cc1; Aib = CC(C)(N)C(=O)O
Key:
[1] = P-glycoprotein substrates identified in KB-8-5-11 adenocarcinoma cell line, qHTS therapeutic library screen (AID 1346987); also: nearly all actives have a fitted effect of over 65% in size; also: potency is read from the fitted curve at half-maximal effect
Outline: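 KB-8-5-11: colchicine-selected sub-line of KB-3-1 over-expressing P-gp; assay medium lacked colchicine. 72 h drug exposure at 37 degree C, CellTiter-Glo.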

[2] = target: Cytochrome P450 2D6 (Homo sapiens) (UniProt P10635); experiment: Cytochrome P450 family 2 subfamily D member 6 (CYP2D6) small molecule antagonists: luciferase biochemical (cell-free) qHTS assay (AID 1645840; active = well fitted curve in the direction sought with a large enough effect in the repeat runs; an effect the other way counts as inactive or inconclusive; also: nearly all actives have a fitted effect of over 55% in size; also: potency is read from the fitted curve at half-maximal effect; as to activity change, negative = inhibition: % is scaled to controls: 0 for no effect and ±100 for the full control effect)
Chain of Cytochrome P450 2D6 (Homo sapiens) (P10635 whole entry, looked up): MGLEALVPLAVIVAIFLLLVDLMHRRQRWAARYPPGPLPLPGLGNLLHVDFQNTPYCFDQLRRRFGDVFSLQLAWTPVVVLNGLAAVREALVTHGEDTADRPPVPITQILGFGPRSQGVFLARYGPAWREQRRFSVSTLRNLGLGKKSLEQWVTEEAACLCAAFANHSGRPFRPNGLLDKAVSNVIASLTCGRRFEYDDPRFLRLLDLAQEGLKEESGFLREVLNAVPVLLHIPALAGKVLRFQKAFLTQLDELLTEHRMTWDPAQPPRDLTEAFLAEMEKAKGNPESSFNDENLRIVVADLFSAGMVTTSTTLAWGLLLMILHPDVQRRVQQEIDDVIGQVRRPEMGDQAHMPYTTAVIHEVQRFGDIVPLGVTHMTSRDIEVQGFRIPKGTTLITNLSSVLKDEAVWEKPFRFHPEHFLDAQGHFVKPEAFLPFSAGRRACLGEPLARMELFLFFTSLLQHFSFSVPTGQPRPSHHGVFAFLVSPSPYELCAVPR
Outline: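 P450-Glo luminescent screen: recombinant CYP2D6 enzyme–proluciferin substrate mix preincubated with compound 10 min at room temperature, then NADPH regeneration added for 1 h at room temperature. Detection reagent added for 20 min; luciferin light read as relative luminescence units.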

[3] = target: Cytochrome P450 2C9 (Homo sapiens) (UniProt P11712); experiment: Cytochrome P450 family 2 subfamily C member 9 (CYP2C9) small molecule antagonists: luciferase biochemical (cell-free) qHTS assay (AID 1645842; active = well fitted curve in the direction sought with a large enough effect in the repeat runs; an effect the other way counts as inactive or inconclusive; also: nearly all actives have a fitted effect of over 55% in size; also: potency is read from the fitted curve at half-maximal effect)
Chain of Cytochrome P450 2C9 (Homo sapiens) (P11712 whole entry, looked up): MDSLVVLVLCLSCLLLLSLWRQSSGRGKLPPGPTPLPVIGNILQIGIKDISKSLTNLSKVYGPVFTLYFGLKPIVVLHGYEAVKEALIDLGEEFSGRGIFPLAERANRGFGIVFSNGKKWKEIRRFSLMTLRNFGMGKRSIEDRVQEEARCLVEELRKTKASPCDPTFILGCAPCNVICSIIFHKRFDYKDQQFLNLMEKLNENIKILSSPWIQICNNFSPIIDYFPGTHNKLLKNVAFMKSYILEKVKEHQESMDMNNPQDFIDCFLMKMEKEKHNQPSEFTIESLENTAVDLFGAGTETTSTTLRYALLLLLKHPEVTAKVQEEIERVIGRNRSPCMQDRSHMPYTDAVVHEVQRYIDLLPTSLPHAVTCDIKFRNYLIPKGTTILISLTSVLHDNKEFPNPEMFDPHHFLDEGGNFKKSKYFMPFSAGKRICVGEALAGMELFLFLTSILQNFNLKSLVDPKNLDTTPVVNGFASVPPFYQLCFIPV
Outline: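 Luminescence, after 20 min with luciferin detection reagent, reflected CYP2C9 turnover during a 1 h NADPH-driven reaction at 37C. Enzyme-substrate mix contained 0.4% bovine serum albumin and was preincubated with compound 10 min at room temperature.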

[4] = Primary qHTS for inhibitors of nuclear receptor binding SET domain protein 2 (NSD2) in an isogenic RCH-ACV NSD2 p.E1099K mutant (9B) (AID 1645876); also: nearly all actives have a fitted effect of over 70% in size; also: potency is read from the fitted curve at half-maximal effect
[5] = Primary qHTS for inhibitors of nuclear receptor binding SET domain protein 2 (NSD2) in an RCH-ACV wild type WT cells (2C) (AID 1645877); also: nearly all actives have a fitted effect of over 70% in size; also: potency is read from the fitted curve at half-maximal effect
[6] = target: Catechol O-methyltransferase (Homo sapiens) (UniProt P21964); experiment: Confirmatory Screen for Target Class Profiling of Small Molecule Inhibitors of Methyltransferases (AID 1745852; calls by dose curve; as to activity change, negative = inhibition: % is scaled to controls: 0 for no effect and ±100 for the full control effect); settings: MTase-Glo luminescence, SAH detection, recombinant enzyme; measured here: COMT max response; stronger effect = lower value
Chain of Catechol O-methyltransferase (Homo sapiens) (P21964 whole entry, looked up): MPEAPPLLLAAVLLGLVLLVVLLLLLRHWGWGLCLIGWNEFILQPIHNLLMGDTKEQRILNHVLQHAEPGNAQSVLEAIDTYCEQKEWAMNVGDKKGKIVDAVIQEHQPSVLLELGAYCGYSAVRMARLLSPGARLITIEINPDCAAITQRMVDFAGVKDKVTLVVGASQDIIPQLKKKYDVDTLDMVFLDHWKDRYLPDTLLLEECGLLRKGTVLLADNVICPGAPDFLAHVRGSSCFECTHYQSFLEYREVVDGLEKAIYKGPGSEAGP

[7] = target: Guanidinoacetate N-methyltransferase (Homo sapiens) (UniProt Q14353); experiment: as above; settings: activity change, negative = inhibition: at 57.3 µM (top of the series) unless noted
[8] = target: Nicotinamide N-methyltransferase (Homo sapiens) (UniProt P40261); experiment: as above; settings: MTase-Glo luminescence, SAH detection, recombinant enzyme; measured here: NNMT max response; stronger effect = lower value
Chain of Nicotinamide N-methyltransferase (Homo sapiens) (P40261 whole entry, looked up): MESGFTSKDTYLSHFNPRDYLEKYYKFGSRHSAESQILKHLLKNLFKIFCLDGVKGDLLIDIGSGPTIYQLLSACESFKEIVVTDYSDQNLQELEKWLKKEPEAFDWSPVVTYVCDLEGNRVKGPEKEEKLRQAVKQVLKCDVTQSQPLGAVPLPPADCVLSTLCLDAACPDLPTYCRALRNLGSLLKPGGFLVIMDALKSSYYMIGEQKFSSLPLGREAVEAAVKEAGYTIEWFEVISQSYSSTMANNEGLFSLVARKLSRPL

[9] = target: Phenylethanolamine N-methyltransferase (Homo sapiens) (UniProt P11086); experiment: as above; settings: MTase-Glo luminescence, SAH detection, recombinant enzyme; measured here: PNMT max response; stronger effect = lower value
Chain of Phenylethanolamine N-methyltransferase (Homo sapiens) (P11086 whole entry, looked up): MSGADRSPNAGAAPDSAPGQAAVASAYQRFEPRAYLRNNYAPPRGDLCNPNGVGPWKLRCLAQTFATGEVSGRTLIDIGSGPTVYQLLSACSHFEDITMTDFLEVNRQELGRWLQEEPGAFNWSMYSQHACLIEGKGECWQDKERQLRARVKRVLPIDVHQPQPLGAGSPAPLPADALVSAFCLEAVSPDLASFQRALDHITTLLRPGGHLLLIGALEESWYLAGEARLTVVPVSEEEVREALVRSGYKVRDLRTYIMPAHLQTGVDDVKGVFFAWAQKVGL

HEK293 = experiment: Cytotoxic Profiling of Annotated Libraries Using Quantitative High-Throughput Screening (AID 1296008); settings: Five cell lines viability, CellTiter-Glo ATP luminescence, 48-72 h; max response: stronger effect = lower value; also: nearly all actives have a fitted effect of over 60% in size; also: potency is read from the fitted curve at half-maximal effect; as to max response: % is scaled to controls: 0 for no effect and ±100 for the full control effect
Outline: (§1)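 Cells exposed to compounds for 48 or 72 hr at 37 degrees Celsius. Viability read as ATP-coupled luminescence with CellTiter-Glo after 10 min at room temperature.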

KB-3-1 = experiment: as above; settings: Five cell lines viability, CellTiter-Glo ATP luminescence, 48-72 h; max response: stronger effect = lower value
Outline: as §1

HeLa = experiment: Primary qHTS to identify gynecologic anti-cancer compounds using libraries of approved drugs and bioactive compounds (AID 1345084); settings: Gynecologic cancer cell panel viability, ATPlite luminescence, 48 h; series mostly up to 57.5 µM; also: nearly all actives have a fitted effect of over 55% in size; also: potency is read from the fitted curve at half-maximal effect
Outline: (§2)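 48 h compound exposure at 37 C, 5% CO2; five-point qHTS. ATPlite luminescence readout of cell ATP.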

[10] = system: Zika virus NS2B-NS3 protease (unlinked complex); experiment: Primary screen GU Rhodamine qHTS for Zika virus inhibitors: Unlinked NS2B-NS3 protease assay (AID 1347159); also: % is scaled to controls: 0 for no effect and ±100 for the full control effect; nearly all actives have a fitted effect of over 60% in size
Outline: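 Noncovalent NS2B hydrophilic domain/NS3 protease complex (25 nM final) in 10 mM Tris-HCl pH 8.0, 0.01% Tween 20, preincubated 15 min with compounds (up to 114 microM), then 1.5 microM Rhodamine110 substrate. Fluorescence change over 15 min fitted to 4-parameter Hill.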

SKOV3 = experiment: Primary qHTS to identify gynecologic anti-cancer compounds using libraries of approved drugs and bioactive compounds (AID 1345084); settings: Gynecologic cancer cell panel viability, ATPlite luminescence, 48 h; series mostly up to 57.5 µM; also: nearly all actives have a fitted effect of over 55% in size; also: potency is read from the fitted curve at half-maximal effect
Outline: as §2

CRL-7250 [11] = experiment: Cytotoxic Profiling of Annotated Libraries Using Quantitative High-Throughput Screening (AID 1296008); settings: Five cell lines viability, CellTiter-Glo ATP luminescence, 48-72 h; max response: stronger effect = lower value; also: nearly all actives have a fitted effect of over 60% in size; also: potency is read from the fitted curve at half-maximal effect; as to max response: % is scaled to controls: 0 for no effect and ±100 for the full control effect
Outline: as §1

HACAT = experiment: qHTS assay to identify novel small-molecules to repurpose for Merkel cell carcinoma treatment (AID 1296009); settings: MCC and control cell lines, CellTiter-Glo viability, 72 h; at 44.8 µM (top of the series) unless noted; also: nearly all actives have a fitted effect of over 60% in size
Outline: (§3)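 Cells were incubated with compound for 72 hr at 37 degree celsius before CellTiter-Glo addition. Luminescence was normalized with no-cell wells as full cytotoxicity and DMSO as baseline.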

[12] = P-glycoprotein substrates identified in KB-3-1 adenocarcinoma cell line, qHTS therapeutic library screen (AID 1346986); also: nearly all actives have a fitted effect of over 60% in size
Outline: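 Compounds were tested in dose-response against KB-3-1 and KB-8-5-11 cells at 37 degree C for 72 h, and viability was measured by luminescence. AC50 values came from curve fitting with class-based activity calls.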

[13] = qHTS drug screen for cell cycle checkpoint inhibitors in PARPi-resistant BRCA-mutant ovarian cancer cell lines. (AID 1963452; calls by dose curve); settings: PEO1/OlaR viability, CellTiter-Glo luminescence, 96 h, stronger effect = lower value
Outline: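 PEO1, PEO4 and PEO1/OlaR ovarian cancer cells, 600 per well, exposed 96 h at 37C to a dilution series. Viability read by CellTiter-Glo luminescence, normalized to DMSO and empty wells; activity summarized as Z-AUC.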

CRL-7250 [14] = experiment: qHTS assay to identify novel small-molecules to repurpose for Merkel cell carcinoma treatment (AID 1296009); settings: MCC and control cell lines, CellTiter-Glo viability, 72 h; series mostly up to 92 µM; also: nearly all actives have a fitted effect of over 60% in size
Outline: as §3

NIH3T3 = experiment: as above; settings: MCC and control cell lines, CellTiter-Glo viability, 72 h; at 44.8 µM (top of the series) unless noted
Outline: as §3

O=C1Nc2ccc3ncsc3c2/C1=C/c1cnc[nH]1
-10%: activity [9]
-10.3%: activity [6]
-8.72%: activity [8]
active: Potency [1] 1.64 µM | Potency [2] 1.69 µM | Potency [3] 3.38 µM | Potency [4] 0.649 µM | Potency [5] 0.578 µM | Potency (HEK293) 5.17 µM | Potency (KB-3-1) 2.31 µM | Potency (HeLa) 22.4 µM
-5.42%: activity change, negative = inhibition [7]

COc1cccc(NCC(F)Cn2c3ccc(Br)cc3c3cc(Br)ccc32)c1 (stereo unspecified)
inactive: Potency [10] | Potency [2] | Potency (HeLa)
active: Potency [1] 14.6 µM | Potency [3] 7.56 µM | Potency [5] 20.5 µM | Potency (HEK293) 13 µM | Potency (KB-3-1) 18.4 µM | Potency (SKOV3) 14.1 µM

C/C=C(\C)C(=O)O[C@H]1CC2C(=C1C)[C@H]1OC(=O)[C@](C)(O)[C@]1(O)[C@H](OC(=O)CCC)C[C@@]2(C)OC(C)=O (stereo partly specified)
active: Potency [4] 1 µM | Potency [5] 0.709 µM | Potency (CRL-7250 [11]) 2.24 µM
inactive: Potency [1] | Potency [10] | Potency (SKOV3)

C=C1C(=O)OC2/C=C(\COO)CC/C=C(\COC(C)=O)CC(OC(=O)C(C)CC)C12 (stereo unspecified)
inactive: outcome (HACAT) inactive [at 17.4 µM] | Potency (HeLa)
active: Potency [4] 6.32 µM | Potency [5] 3.55 µM | Potency (CRL-7250 [11]) 7.96 µM

CCC1CC2CN3CCc4c([nH]c5ccccc45)C(C(=O)OC)(C2)C13 (stereo unspecified)
inactive: Potency [12] | Potency [1] | Potency [10] | Potency [4] | Potency [5] | max response (CRL-7250 [11]) 3.09% | outcome (KB-3-1) | Potency (HeLa)

NC(=O)[C@@H](CC1CC1)[C@@H](CCC(F)(F)F)C(=O)N[C@H]1N=C(c2ccccc2)c2cccc(F)c2NC1=O
-0.643: Z-AUC ([13]; measured here: PEO1 parental Z-AUC)
-1.43: Z-AUC ([13]; measured here: PEO4 Z-AUC)
inactive: Potency [1] | Potency [10] | Potency [4] | Potency [5] | Z-AUC [13] -1.08 | max response (HEK293) 0.706% | max response (KB-3-1) 4.24% | Potency (HeLa) | Potency (SKOV3)

CC12Cc3cn[nH]c3C=C1CCC1C2CCC2(C)C1CCC2(C)O (stereo unspecified)
inactive: outcome (CRL-7250 [11]) | Potency (CRL-7250 [14]) | Potency (HeLa) | Potency (SKOV3)

C[C@]12CC[C@H](O)CC1=CC[C@@H]1C2CC[C@]2(C)[C@@H](C3=CC(=O)OC3)CC[C@]12O (stereo partly specified)
inactive: Potency [10]
active: Potency [4] 3.19 µM | Potency [5] 4.5 µM | Potency (CRL-7250 [11]) 5.08 µM

O=C1CN=C(c2ccccc2Cl)c2cc(Br)ccc2N1
active: Potency [2] 13.5 µM | Potency [3] 13.5 µM | Potency [4] 23 µM | Potency [5] 12.9 µM
inactive: max response (CRL-7250 [11]) -11.2% | outcome (NIH3T3) | Potency (HeLa)

C[C@@H](CN1CCC2(CC1)C(=O)NCN2c1cccc(F)c1)NC(=O)c1ccc(Br)cc1
inactive: Potency [10] | outcome (CRL-7250 [11]) | Potency (HeLa)
active: Potency [2] 4.77 µM | Potency [3] 9.52 µM | Potency [4] 11.5 µM

CO[C@@H]1[C@@H](O)[C@@H](O[C@H]2CC[C@]3(C=O)C4CC[C@]5(C)[C@@H](C6=CC(=O)OC6)CC[C@]5(O)[C@@H]4CC[C@H]3C2)O[C@@H](C)[C@H]1O[C@@H]1O[C@H](CO[C@@H]2O[C@H](CO)[C@@H](O)[C@H](O)[C@H]2O)[C@@H](O)[C@H](O)[C@H]1O (stereo partly specified)
active: Potency [1] 3.48 µM | Potency [4] 2.75 µM | Potency [5] 3.46 µM | Potency (CRL-7250 [11]) 2.19 µM
inactive: Potency [10] | outcome (NIH3T3) inactive [at 9.27 µM]

COc1cc2c(cc1O)C1(C)CCC(O)C(C)(C)C1CC2=O (stereo unspecified)
inactive: Potency [12] | Potency [1] | Potency [10] | Potency [4] | Potency [5] | max response (HEK293) -7.2% | outcome (KB-3-1) | outcome (HACAT) | outcome (NIH3T3) | Potency (HeLa) | Potency (SKOV3)

CC[C@@H](C)[C@H]1C(=O)O[C@H](C(C)C)C(=O)N(C)[C@@H](C(C)C)C(=O)O[C@H](C(C)C)C(=O)N(C)[C@@H](C(C)C)C(=O)O[C@H](C(C)C)C(=O)N1C
active: Potency [1] 4.32 µM | Potency [4] 2.16 µM | Potency [5] 1.53 µM | Potency (CRL-7250 [11]) 3.85 µM

CCCCOC(=O)c1ccnc2cc(C(OCCN3CCCCC3)c3ccccc3Cl)sc12 (stereo unspecified)
-6.9%: activity [6]
inactive: max response (CRL-7250 [11]) -4.2% | outcome (HACAT) | Potency (HeLa) | Potency (SKOV3)
-22.8%: activity [8]
active: Potency [4] 23 µM
-16.1%: activity [9]
6.41%: activity change, negative = inhibition [7]

C[C@]12CC[C@H](O[C@@H]3O[C@H](CO)[C@@H](O)[C@H](O)[C@H]3O)CC1=CC[C@@H]1C2CC[C@]2(C)[C@@H](C3=CC(=O)OC3)CC[C@]12O (stereo partly specified)
active: Potency [4] 2.42 µM | Potency [5] 5.41 µM | Potency (CRL-7250 [11]) 3.43 µM

C[C@@H]1O[C@@H](O[C@H]2CC[C@@]3(C)C(CC[C@@H]4C3CC[C@]3(C)[C@@H](C5=CC(=O)OC5)CC[C@]43O)C2)[C@H](O[C@@H]2O[C@H](CO)[C@@H](O)[C@H](O)[C@H]2O)[C@H](O)[C@H]1O (stereo partly specified)
inactive: Potency [10]
active: Potency [1] 0.485 µM | Potency [4] 0.171 µM | Potency [5] 0.483 µM | Potency (HEK293) 0.485 µM | Potency (KB-3-1) 0.862 µM | Potency (HeLa) 1.26 µM | Potency (SKOV3) 2.24 µM

CC[C@H](C)[C@@H]([C@@H](CC(=O)N1CCC[C@H]1[C@H](OC)[C@@H](C)C(=O)N[C@@H](Cc1ccccc1)c1nccs1)OC)N(C)C(=O)[C@@H](NC(=O)C(C)(C)N)C(C)C (H-[Aib]V[Dil][Dolaproine]-Doe)
active: Potency (KB-3-1) 0.001 µM
inactive: Potency [4] | Potency [5] | max response (HEK293) -94.9% | outcome (HACAT) | Potency (SKOV3)

O=C(N[C@H]1CN2CCC1CC2)c1cc2cccc(Cl)c2s1
inactive: Potency [10] | Potency [3] | max response (CRL-7250 [11]) -12.3% | max response (KB-3-1) 2.28% | Potency (HeLa) | Potency (SKOV3)
active: Potency [2] 16.9 µM

Source: PubChem BioAssay (NCATS)
